Assay [1] in a line: compound effects on lung adenocarcinoma cell viability – A549, calcein-AM fluorescence, 48 h, basal, profiling panel (AID 1162). As to conditions: higher = more signal.
The nature of assay [2]: compound effects on differentiated 3T3-L1 adipocyte viability – cell-based, 3T3-L1 adipocytes, calcein-AM fluorescence, 48 h, basal, profiling panel (AID 1163). The following applies: 3T3-L1 adipocytes viability, higher = more signal.
Assay [3] is described as follows: compound effects on hepatocellular carcinoma cell viability – HepG2, calcein-AM fluorescence, 48 h, basal, profiling panel (AID 1164). The following applies: higher = more signal.
Assay [4] can be described thus: compound effects on multiple myeloma cell viability – MM1S, calcein-AM fluorescence, 48 h, basal, profiling panel (AID 1165). As to conditions: higher = more signal.
Assay [5] can be described thus: calcein-AM signal in unstimulated myeloma cells – cell-based, calcein-AM fluorescence, 48 h, PK04 Diversity Set, profiling panel (AID 1166).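 Further: cells grown under basal conditions without added stimulus.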 The following applies: RPMI8226 myeloma viability, higher = more signal.
Assay [6] is described as follows: JC-1 mitochondrial signal, unstimulated HepG2 cells – cell-based, JC-1 fluorescence, 24 h, 100 nL compound, profiling panel (AID 1167). As to conditions: HepG2 mitochondrial potential, higher = more signal.
Assay [7] is described as follows: JC-1 mitochondrial signal, unstimulated adipocytes – cell-based, JC-1 fluorescence, 3T3-L1 adipocytes, 24 h, 100 nL compound, profiling panel (AID 1168). The following applies: JC-1 mitochondrial fluorescence, higher = more signal, called active from +8 up or from −8 down.
Assay [8] in a line: JC-1 mitochondrial signal, unstimulated myeloma cells – cell-based, JC-1 fluorescence, RPMI8226, 24 h, 100 nL compound, profiling panel (AID 1169). The following applies: JC-1 mitochondrial potential fluorescence, higher = more signal.
Assay [9] can be described thus: JC-1 mitochondrial signal, unstimulated MM1S myeloma – cell-based, JC-1 fluorescence, 24 h, 100 nL compound, profiling panel (AID 1170). The following applies: MM1S mitochondrial potential, higher = more signal.
Assay [10] is described as follows: resazurin metabolic signal in A549 cells – cell-based, resazurin fluorescence, 24 h, PK04 Diversity Set, profiling panel (AID 1171). As to conditions: A549 viability, higher = more signal, called active from +8 up or from −8 down. (Alamar Blue is a resazurin reagent that responds to reducing activity.)

Activity calls are given as the source filed them.
Further: test concentration not given here.

`Cc1c(NC(=O)/C(C#N)=C/C=C/c2ccccc2)c(=O)n(-c2ccccc2)n1C`: the z-score in assay [1] is -0.864; in [2], 0.287; in assay [3], 0.458; in [4], 0.142; in [5], 0.24; in assay [6], -1.05. Besides, the z-score was -0.113 (inactive) in assay [7], 0.305 in assay [8], 0.56 in [9] and -0.2 (inactive) in assay [10].
On to `C=CCN1C(=O)[C@]2(COC(c3ccc(OCCCO)cc3)=N2)Cc2ccccc21`, for which the z-score in assay [1] was 0.78; in assay [2] it was 1.94; in assay [3] it was 0.641; in assay [4] it was -1.22; in [5], -0.326; in assay [6] it was 0.53. Besides, the z-score in assay [7] is 0.625 (inactive); in [8], -0.808; in [9], -0.599; in [10], -0.183 (inactive).
For the molecule `C=C(COC)/C(=C/C[C@H](OC(C)=O)c1ccccc1OCCO)c1cnc2ccccc2c1`, the z-score in assay [1] is 0.406; in [2] it was -0.309; in assay [3] it was -0.738; in assay [4] it was -2.08; in assay [5], -1.32; in assay [6], 1.4. Further, the z-score in assay [7] is -1.34 (inactive); in assay [8], -0.439; in [9] it was -0.62; in assay [10], -0.0424 (inactive).
On to `C=CCOC(=O)[C@H]1[C@@H]2C(=O)O[C@@H](c3ccccc3)[C@@H](c3ccccc3)N2[C@@H](c2ccc(OCCOC(=O)[C@@H]3C[C@@H]4C(=O)NCC(=O)N4[C@@H]3c3ccc(O)cc3)cc2)[C@]12C(=O)Nc1ccc(I)cc12`, for which the z-score in assay [1] is -0.566; in assay [2], -0.907; in assay [3] it was -0.368; in assay [4], -0.0033; in assay [5], 0.169; in [6] it was -1.55. The z-score in assay [7] is 0.459 (inactive); in assay [8], -0.688; in assay [9], -1.1; in assay [10], -0.148 (inactive).
In the case of `CN1C(=O)C2C=CC(C(O)c3ccc(Br)cc3)N(Nc3ccccc3)C2C1=O` (stereo not given), the z-score in assay [1] is 0.622; in assay [2], -0.384; in [3], 1.17; in assay [4], -0.0257; in assay [5], -0.119; in assay [6], -3.16. The z-score in assay [7] was -1 (inactive); in [8] it was 0.0774; in assay [9] it was -0.425; in [10] it was -0.443 (inactive).
As for `CC(c1ccccc1)C(O)C1C=CC2C(=O)N(Cc3ccccc3)C(=O)C2N1n1cnnc1` (stereo not given), the z-score in assay [1] is -0.313; in [2], 0.0487; in assay [3], -0.547; in assay [4] it was -0.0399; in assay [5] it was -0.751; in [6] it was 0.203. Also, the z-score in assay [7] was -0.884 (inactive); in [8], -0.107; in assay [9] it was -0.526; in assay [10], -0.694 (inactive).
In the case of `COc1ccc([Si](C)(C)[C@@H]2[C@@H](CC(=O)N3Cc4ccccc4C[C@H]3CO)O[C@]3(C(=O)N(Cc4cccc(N5C(=O)COc6ccccc65)c4)c4ccccc43)[C@H]2C)cc1`, the z-score was 0.196 in [1]; 1.34 in [2]; 0.553 in [3]; -0.296 in [4]; -1.47 in [5]; 0.411 in assay [6]. Moreover, the z-score in assay [7] is 1.52 (inactive); in assay [8] it was -1.17; in [9], -0.974; in [10], -0.751 (inactive).
Take `CC(C)OC(=O)C1=CCC(c2cccc(Cl)c2)O1` (stereo not given): the z-score in [1] was -1.14; in assay [2], 0.102; in [3], -0.582; in [4], -1.57; in [5] it was -1.58; in [6] it was -0.231. Further, the z-score in [7] is -0.076 (inactive); in assay [8], 0.923; in assay [9], -1.99; in assay [10] it was 1.09 (inactive).
For `O=C(NCC(O)CO)[C@]1(CCS(=O)(=O)c2ccccc2)N=C(c2ccc(OCCCO)cc2)O[C@@H]1c1ccccc1` (stereo not given in full), the z-score in assay [1] was -0.206; in [2], -0.13; in assay [3], -0.635; in assay [4] it was -0.37; in assay [5], -0.33; in assay [6], 0.22. Besides, the z-score was -1.3 (inactive) in [7], -0.213 in assay [8], -0.824 in assay [9] and 0.562 (inactive) in assay [10].
As for `COC(=O)c1c2oc(c1C(=O)OC)C(=O)N[C@H](Cc1ccccc1)Cn1nncc1C1(CCCCC1)NC(=O)N[C@H](CO)CC2`, the z-score is 0.876 in [1]; 0.0786 in [2]; 0.8 in assay [3]; -1.1 in assay [4]; 0.358 in assay [5]; 3.8 in [6]. Moreover, the z-score in [7] is -0.413 (inactive); in assay [8], -0.65; in assay [9], -0.936; in [10], 0.286 (inactive).
Take `O=c1cccc(-c2ccccc2)o1`: the z-score in [1] was -1.18; in assay [2] it was 0.0455; in assay [3], -0.738; in assay [4], -1.11; in [5], -0.664; in assay [6], -1.05. Further, the z-score is 0.221 (inactive) in [7], 0.826 in [8], -0.435 in assay [9] and 0.299 (inactive) in [10].
In the case of `COC(=O)[C@@]1(Cc2ccc(F)cc2)[C@H]2c3cc(C(=O)N(C)C)n(Cc4ccccn4)c3C[C@H]2CN1C(=O)c1ccccc1`, the z-score is -1.48 in [1]; 0.311 in assay [2]; 0.291 in [3]; 0.263 in assay [4]; -0.519 in assay [5]; -0.21 in [6]. Further, the z-score is -0.858 (inactive) in [7], -0.715 in assay [8], -1.01 in [9] and 0.45 (inactive) in [10].
As to `O=C1O[C@@H](c2ccccc2)[C@@H](c2ccccc2)N2[C@@H](c3ccc(O)cc3)[C@]3(C(=O)Nc4ccc(C#CCCO)cc43)[C@@H](C(=O)O)[C@H]12`, the z-score was 1.18 in assay [1]; 0.352 in assay [2]; 1.41 in assay [3]; -1.34 in [4]; -0.16 in assay [5]; 0.767 in assay [6]. Moreover, the z-score in assay [7] is -1.02 (inactive); in [8], -0.342; in assay [9] it was -0.29; in [10], 0.492 (inactive).
For `CC(C)(C)OC(=O)CC[C@@]1(C(=O)NCC(O)CO)N=C(c2ccc(OCCCO)cc2)O[C@@H]1c1ccccc1` (stereo not given in full), the z-score in [1] is -0.0139; in [2], -1.09; in [3], 1.92; in assay [4], -0.607; in [5], -0.0321; in [6], 1.93. For the same molecule, the z-score in [7] was -0.144 (inactive); in [8], -0.0607; in assay [9], -0.844; in [10], -0.387 (inactive).
Turning to `CC(C)[Si]1(C(C)C)O[C@@H](c2ccccc2)c2cc(-c3ccc(-c4ccc(Cl)c(Cl)c4)o3)nc(CCc3ccccc3)c21`, the z-score is -0.516 in assay [1]; -0.694 in assay [2]; 0.433 in assay [3]; -3.02 in [4]; -3.72 in [5]; -1.95 in assay [6]. Moreover, the z-score in [7] was -1.72 (inactive); in assay [8] it was -0.965; in [9] it was -1.91; in assay [10], -0.748 (inactive).

(Values after PubChem BioAssay.)
